Screening data (PubChem BioAssay)
The list is not random: actives were taken first. Their share in the collection is about 3.7%.
B2AR arrestin: qHTS assay of beta-arrestin-biased ligands of beta2-adrenergic receptor | Beta-2 adrenergic receptor (Homo sapiens), P07550 | AID 492947, 2010 | 330,000 tested, 0.02% active | Potency, µM (doses to about 46.1 µM), for the others: at the highest dose activation, hits mostly activators | beta-arrestin recruitment to beta2AR, cell-based reporter;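 also: potency is read from the fitted curve at half-maximal effect; 0% = DMSO controls and full agonism = EC100 isoproterenol or metaproterenol; nearly all actives have a fitted effect of over 65% in size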
D3 antag: qHTS of D3 Dopamine Receptor Antagonist: qHTS. D(3) dopamine receptor (Homo sapiens), P35462. D3R cells, DiscoveRx beta-arrestin luminescence, antagonist mode; active compounds read low. max response, negative = inhibition, %. 360,000 tested, 2.5% active; in the data active = max response below about -50%; inconclusive = no clear call, values can overlap the other calls; also: % is scaled to controls: 0 for no effect and ±100 for the full control effect
Target sequence (P35462 whole entry, looked up): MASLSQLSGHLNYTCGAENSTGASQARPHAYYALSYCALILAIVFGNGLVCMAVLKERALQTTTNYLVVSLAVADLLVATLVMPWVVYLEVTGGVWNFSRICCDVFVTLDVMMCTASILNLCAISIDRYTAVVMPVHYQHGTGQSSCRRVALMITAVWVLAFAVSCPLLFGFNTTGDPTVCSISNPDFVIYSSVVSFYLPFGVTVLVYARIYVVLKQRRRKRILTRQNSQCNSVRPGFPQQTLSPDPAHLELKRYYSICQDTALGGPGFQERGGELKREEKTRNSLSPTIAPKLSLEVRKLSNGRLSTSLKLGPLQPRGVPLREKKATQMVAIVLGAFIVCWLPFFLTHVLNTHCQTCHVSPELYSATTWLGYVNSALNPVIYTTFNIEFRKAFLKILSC
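Cells expressing the human receptor were seeded at 1500 cells/well, incubated overnight at 37 degrees C in 5% CO2, then exposed to library compounds with dopamine controls for 90 minutes at 37 degrees C before luminescent detection.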
RGS4 inh: Inhibitors of Regulator of G Protein Signaling (RGS) 4: qHTS; Regulator of G-protein signaling 4 (Homo sapiens), P49798; Transcreener GDP fluorescence polarization, RGS4-accelerated GTP hydrolysis; Potency, µM (series often up to 114 µM), for the others: at the highest dose activity change, negative = inhibition, actives largely listed as inhibitors; 390,000 tested, 0.039% active; AID 504845, 2011; also: potency is read from the fitted curve at half-maximal effect; % is scaled to controls: 0 for no effect and ±100 for the full control effect; nearly all actives have a fitted effect of over 75% in size
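MLSMR compounds (23 nl, pin-transferred) preincubated 10 min at room temperature with a 500nM (2x) first reagent, then RGS4 at 900nM (2x) plus Transcreener GDP mix added; fluorescence polarization (620/688 nm) read before and after 90 min at 30 °C.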
PTHR1 agonist: qHTS for PTHR1 Agonists: Primary Screen; Parathyroid hormone/parathyroid hormone-related peptide receptor (Homo sapiens), Q03431; HEK293 GP2 PTHR1 cells, GloSensor cAMP luminescence, 1 h; Potency, µM (top dose mostly 115 µM), for the others: at the top dose activation, most hits filed as activators; 410,000 tested, 0.075% active; also: potency is read from the fitted curve at half-maximal effect; nearly all actives have a fitted effect of over 55% in size
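HEK-293-derived GP2 cells expressing PTHR1 and a GloSensor cAMP reporter, 3,000/well, plated overnight, given luciferin plus IBMX (each 0.5 mM as added) for 1 h at 37 °C, then compound for 1 h at 37 °C. Luminescence was read after 15 min at room temperature.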
DRD3 agonist: qHTS of D3 Dopamine Receptor Agonist: qHTS; D(3) dopamine receptor (Homo sapiens), P35462; D3R DiscoveRx beta-arrestin cells, luminescence, 90 min; max activation, %; 410,000 tested, 0.58% active; AID 652048, 2013; in the data active = max activation above about 30%; also: 0% is about no effect
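Cells at 1500/well, incubated overnight, then treated with pinned compounds (dopamine as control) for 90 min at 37 degrees C. DiscoveRx reagent added for 30 - 60 minutes at room temperature; luminescence read.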
BRCA1 expr up: qHTS Assay to Identify Small Molecule Activators of BRCA1 Expression; 380,000 tested, 1.1% active; AID 624202, 2012; MCF7-BRCA1-FFLuc reporter, luminescence, 48 h; response scale: scaled: vehicle 0%, 10 µM genistein 100%; Potency, µM (highest dose often 46.1 µM), for the others: top-dose activation, actives largely listed as activators; also: potency is read from the fitted curve at half-maximal effect; nearly all actives have a fitted effect of over 80% in size
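Compounds are tested at multiple concentrations on MCF7 BRCA1-luciferase reporter cells seeded at 2000 per well; after 48 h, a single luminescence end-point is taken and curves fitted to the normalized data.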
* hit, by the source's call; i = inactive; ? = inconclusive; nt = not tested or not shown; [ ] = another dose, or the depositor's remark. Unless noted, calls follow the shape of the dose curve; as a rule, active = well fitted curve in the direction sought with a large enough effect; inconclusive = small, poorly fitted or top-dose-only effect, or another doubt; inactive = no such curve, though single readings can be large; an effect the other way counts as inactive or inconclusive.

SMILES | B2AR arrestin | D3 antag | RGS4 inh | PTHR1 agonist | DRD3 agonist | BRCA1 expr up
COc1ccc(C(O)c2nc(-c3cccc(NC(C)=O)c3)cs2)cc1 (stereo not given) | nt | -2.1 | nt | -1.5% | -1.6 | 23.6%
Cc1cc(/C=N/NC(=O)c2ccccn2)c(C)n1-c1cccc([N+](=O)[O-])c1 | 0.2% | -12.1 | -41.4% | i | -3.7 | 10µM*
O=S1(=O)CC(N2CCN(CCO)CC2)CN1Cc1ccc(F)cc1 (stereo not given) | nt | 0.0 | nt | -11.9% | -0.4 | -5.7%
CCN1\C(=C/C=C/C=C/c2sc3ccccc3[n+]2CC)Sc2ccccc21 | nt | nt | nt | nt | -19.9 | nt
Cc1cccc(-c2noc(-c3ccccc3C(=O)NCC3CCCO3)n2)c1 (stereo not given) | 0.1% | -18.9 | -6.0% | -8.9% | 2.0 | 6.31µM*
CCOc1ccccc1NC(=O)CSc1nc2c(sc3ccccc32)c(=O)n1CCCC(=O)NC1CCCC1 | nt | nt | -2.8% | i | -5.8 | nt
C=CCN=c1scc(C)n1/N=C/c1ccc(O)c(O)c1 | 0.2% | 12.6 | -18.4% | -32.6% | 31.4* | ?
CCCCN(C)C(=O)c1cc2cc3cc(OC)ccc3nc2o1 | -0.5% | -9.0 | 18.0% | -3.3% | 8.0 | 6.31µM*
CC1=C(C(=O)N(C)C)CC(CC(=O)NCCCCc2ccccc2)C(=O)N1CCCN1CCCC1=O (stereo not given) | nt | 30.2 | nt | -42.1% | 1.4 | 10.4%
CC(=NNC(=S)N1CCCCC1)c1cccc(C)n1 | nt | -106.8* | -26.0% | i | 2.4 | ?
Cc1ccc(-c2nc3cccnc3o2)cc1NC(=O)COc1ccc(Cl)cc1C | 0.1% | 11.9 | 5.0% | -2.2%[57.5 µM] | 0.3 | -16.1%
Cn1c(=N)n(CC(=O)c2ccc(Br)s2)c2ccccc21 | 0.0% | ? | 13.4% | -24.0% | 8.2 | 49.2%
CC(C)C(=O)OCC(=O)[C@@]12O[C@H](C3CCCCC3)O[C@@H]1C[C@H]1[C@@H]3CCC4=CC(=O)C=C[C@]4(C)[C@H]3[C@@H](O)C[C@@]12C | nt | nt | nt | nt | 5.5 | nt
O=C(COc1ccccc1[N+](=O)[O-])Nc1ccc(N2CCN(C(=O)c3cccs3)CC2)cc1 | 0.5% | 72.8 | -25.5% | -38.2% | 33.7* | -80.4%
O=Cc1s/c(=N\S(=O)(=O)c2ccccc2)n(CCCCl)c1Cl | 0.0% | -119.7* | ? | -22.7% | -23.7 | -93.6%
CC1CCCc2sc3nc(N4CCN(CCO)CC4)n4ncnc4c3c21 (stereo not given) | 0.4% | -56.3* | 9.8% | i | -5.8 | 13.9%
N#CC(=C1C=C(Br)C(=NO)C=C1Cl)c1ccc(Cl)cc1 | nt | -24.3 | nt | -14.8% | -6.5 | -28.9%
CC(C)(C)c1cc(CN2CCN(CCO)CC2)cc(C(C)(C)C)c1O | -1.0% | -81.8* | 2.0% | -9.8% | -32.6 | -35.3%
CC(C(=O)NCC1CCCCC1)N1CCc2ccccc2C1 (stereo not given) | 0.1% | -77.5* | 21.7% | -17.2% | -11.3 | -13.0%
Cn1c(CO)cnc1SCC(=O)c1ccc(F)cc1 | 0.4% | -3.3 | -13.9% | -5.1% | -1.0 | 10µM*
COc1ccc(C2C(=O)N(C3CCCCCC3)CC(=O)N2Cc2ccccc2)cc1 (stereo not given) | nt | nt | 0.5% | -4.5% | -13.5 | nt
Fc1ccc(-c2nnc(-c3ccc(Cl)cc3)o2)cc1 | 0.1% | -17.7 | 6.4% | -51.1%[57.5 µM] | -12.3 | 2µM*
COc1ccc(C(=O)Nc2ccc(C(F)(F)F)n(C)c2=O)cc1 | -0.6% | 22.4 | -7.6% | -4.6% | 2.6 | 11.2µM*
CCOc1ccc(OCC)c(NC(=O)C2CCCN(S(=O)(=O)c3ccc4c(c3)oc(=O)n4C)C2)c1 (stereo not given) | nt | nt | 8.0% | -28.8% | 3.3 | 1.5%
C=CCN1[C@H](COCc2ccccc2)C=CS1(=O)=O | nt | 0.0 | nt | 11.5% | -5.6 | 12.9%
O=C(OCCN1CCCCC1)c1c[nH]c2ccccc12 | 0.3% | -56.9* | -8.3% | i | 0.0 | -20.3%
Cc1ccc(-c2nc3ccc(Br)cn3c2Cc2cccc(F)c2)cc1 | nt | 5.4 | nt | -94.7% | 7.5 | 3.16µM*
